Rin1-Abl PPI inh – inhibitors of Rin1-Abl protein binding, primary screen, biochemical, TR-FRET. inhibition, % at 7.35 µM. Tyrosine-protein kinase ABL1 (Homo sapiens) + Ras and Rab interactor 1 (Homo sapiens), …. actives 0.4% (n = 360,000); in the data active = inhibition above about 5%, passing the limit was not always enough
PAFAH1B2 FP inh – PAFAH1B2 enzyme inhibitors, primary screen, biochemical, fluorescence polarization, human | Platelet-activating factor acetylhydrolase IB subunit alpha2 (Homo sapiens), P68402 | recombinant PAFAH1B2, FP-rhodamine activity probe | inhibition, % at 3.39 µM | actives 1.2% (n = 340,000) | AID 492953, 2010;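 active = inhibition above the mean of all tested compounds plus 3 SD, cut at about 24% in these data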
Target sequence (P68402 whole entry, looked up): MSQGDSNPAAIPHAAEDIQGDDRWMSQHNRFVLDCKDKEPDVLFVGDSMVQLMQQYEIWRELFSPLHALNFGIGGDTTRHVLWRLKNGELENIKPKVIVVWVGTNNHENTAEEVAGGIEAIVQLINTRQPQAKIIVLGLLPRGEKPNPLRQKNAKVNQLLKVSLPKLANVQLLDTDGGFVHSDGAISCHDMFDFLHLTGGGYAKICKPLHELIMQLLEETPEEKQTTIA
PAFAH2 inh – PAFAH2 enzyme inhibitors, primary screen, biochemical, fluorescence polarization, human | inhibition, % at 3.39 µM | recombinant PAFAH2, FP-rhodamine activity probe | Platelet-activating factor acetylhydrolase 2, cytoplasmic (Homo sapiens), Q99487 | AID 492956, 2010 | actives 0.99% (n = 340,000);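 active = inhibition above the mean over all tested compounds plus 3 SD, cut at about 30% in these data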;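 also: inhibitors block probe labeling of enzyme so polarization drops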
E coli Lon inh – inhibitors of E. coli Lon protease, primary screen, biochemical, fluorescence polarization; P0A9M0; purified E. coli Lon protease; inhibition, % at 7.94 µM; actives 0.42% (n = 360,000); in the data active = inhibition above about 13%, passing the limit was not always enough
PAFAH1B3 FP inh – PAFAH1B3 enzyme inhibitors, primary screen, biochemical, fluorescence polarization, human; Platelet-activating factor acetylhydrolase IB subunit alpha1 (Homo sapiens), Q15102; AID 492972, 2010; inhibition, % at 3.39 µM; recombinant PAFAH1B3, FP-rhodamine probe; actives 0.28% (n = 340,000);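 active = inhibition above the screen-wide average of all tested compounds plus 3 SD, cut at about 25% in these data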
Target sequence (Q15102 whole entry, looked up): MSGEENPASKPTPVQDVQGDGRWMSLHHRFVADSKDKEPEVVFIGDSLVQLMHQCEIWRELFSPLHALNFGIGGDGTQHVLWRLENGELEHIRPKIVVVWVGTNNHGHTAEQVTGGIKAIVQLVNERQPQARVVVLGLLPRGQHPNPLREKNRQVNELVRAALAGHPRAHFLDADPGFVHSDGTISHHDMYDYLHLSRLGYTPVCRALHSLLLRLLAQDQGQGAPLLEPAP
pPAFAH inh – pPAFAH enzyme inhibitors, primary screen, biochemical, fluorescence polarization, human | Platelet-activating factor acetylhydrolase (Homo sapiens), Q13093 | recombinant pPAFAH, FP-rhodamine probe fluorescence polarization | inhibition, % at 3.39 µM | actives 1.5% (n = 330,000) | AID 463082, 2010;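 active = inhibition above the mean inhibition across the screen plus 3 SD, cut at about 25% in these data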;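 also: inhibitors block binding of the rhodamine activity-based probe so polarization drops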
pPAFAH confirm – pPAFAH (PLA2G7) enzyme inhibitors, confirmation, biochemical, fluorescence polarization, human; recombinant pPAFAH, FP-Rh probe fluorescence polarization; shares compounds with pPAFAH inh; actives 72% (n = 2,300); AID 463230, 2010; inhibition, % at 3.39 µM;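 active = mean inhibition of the triplicate above the hit cutoff set for the earlier primary screen, cut at about 25% in these data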
Numbers stand for hits; 0 = inactive; - = not tested or not shown; ! = repeats disagree. Hits are enriched below; roughly 3.1% of the tested compounds scored in any of these assays.

SMILES	Rin1-Abl PPI inh	PAFAH1B2 FP inh	PAFAH2 inh	E coli Lon inh	PAFAH1B3 FP inh	pPAFAH inh	pPAFAH confirm
COc1ccc(Cc2nnc(NC(=O)Cc3cccs3)s2)cc1OC	0	0	0	0	0	36	0
N#Cc1sc2nc(-c3ccccc3)cc(-c3ccco3)c2c1N	0	0	0	0	34.1	42.6	0
NNC(=S)Nc1cccc(-c2n[nH]c(=S)o2)c1	0	0	0	0	0	39	0
O=c1[nH][nH]c2c1[C@H](CCc1cccc(Cl)c1)O[C@H](CCc1ccccc1)C2	-	-	-	0	-	-	-
Cc1ccc([N+](=O)[O-])cc1-c1[nH]c(-c2ccc(O)c(O)c2)nc1-c1ccccc1	0	0	0	0	0	65	83
Cc1ccc(C(=O)OCC(=O)NC(=O)c2ccccc2)o1	0	0	0	0	0	0	-
N#C/C(=C/c1cn[nH]c1-c1cccc(Br)c1)C(=O)O	0	0	0	0	0	0	-
O=C(NCc1ccc(Cl)cc1)Nc1ccc(F)cc1	0	0	0	0	0	-	-
Cc1nccc(-c2cccc(N/N=C(\C#N)C(=O)c3ccccc3)c2)n1	0	0	0	0	0	0	-
Cc1nn(C(C)C(=O)NC2CCCCC2)c(=O)c2nn(-c3ccccc3)c(C)c12 (stereo unspecified)	0	0	0	0	0	0	-
COC/C=C/C1=CC2=CC(=O)C(C)(OC(=O)c3cnc4ccccc4n3)C(=O)C2=CN1CCCCO (stereo unspecified)	0	0	0	0	0	0	-
O=C(Nc1ccn(CCCN2CCN(c3ccccc3)CC2)c(=O)n1)OCc1ccccc1	0	-	-	0	-	-	-
CC1(C(=O)NS(=O)(=O)c2ccc(Cl)s2)CCN1C(=O)Cc1ccc(Cl)cc1Cl (stereo unspecified)	0	-	-	0	-	-	-
O=c1c(-c2ccc([N+](=O)[O-])cc2)coc2c(O)c(O)ccc12	0	0	0	0	0	54	78
O=C(c1ccccc1)c1ccc(OC(=O)N2CCOCC2)cc1	0	0	35	0	0	52	53
Nc1ncnc2oc(-c3ccco3)c(-c3ccco3)c12	0	0	50	0	37	42	0
Cn1c(SSc2ccc(-c3cccnc3)n2C)ccc1-c1cccnc1	0	0	0	0	0	-	-
O=C1NC(=Nc2ccccc2Cl)S/C1=C\c1cc([N+](=O)[O-])ccc1O	0	28	44	0	61	41	63
C/C(=N\NC(=O)c1cc2ccccc2cc1O)c1cc2ccccc2o1	0	0	0	0	0	41.4	34.0
CCOc1ccc(C(=O)NNC(=O)C2CC(=O)N(c3ccc(C)cc3)C2)cc1 (stereo unspecified)	0	0	0	0	0	0	-
COc1ccccc1NC(=O)Nc1ccc(C(N)=O)cc1	0	0	0	0	0	42	0
COc1ccc2sc(-c3ccc(N(C)C)cc3)c(C#Cc3cncn3C)c2c1	0	0	0	0	0	42	38
CCCCN(C(=O)c1ccc(Br)o1)C1CCS(=O)(=O)C1 (stereo unspecified)	0	0	0	0	0	0	-
O=C(NCc1ccc(OC(F)(F)F)cc1)C1CC(c2c(Cl)cccc2Cl)=NO1 (stereo unspecified)	0	0	0	0	0	37.5	0
O=C(O)CCNc1cc(N2CCN(C(=O)c3ccco3)CC2)c2noc3c2c1C(=O)c1ccccc1-3	0	0	0	0	0	74	45
SMILES	Rin1-Abl PPI inh	PAFAH1B2 FP inh	PAFAH2 inh	E coli Lon inh	PAFAH1B3 FP inh	pPAFAH inh	pPAFAH confirm
O=C1CC(=O)N(Cc2ccco2)C(=S)N1	0	0	0	0	0	41	0
N#Cc1c(N2CCCC(O)C2)nc(N)c2c(N)nc3c(c12)CC(=O)N3C12CC3CC(CC(C3)C1)C2 (stereo unspecified)	0	46	46	35	51	45	0
CSc1nsc(SCC(=O)Nc2nncs2)n1	0	0	0	0	0	0	-
CCN(CC)C(=O)CC(c1cc(OC)c(OC)c(OC)c1)c1c(OC)cc(OC)c2c(-c3ccccc3)cc(=O)oc12 (stereo unspecified)	0	0	0	0	0	0	-
COc1cc(Cl)c(C)cc1NC(=O)CSc1sc2c(O)cc(=O)[nH]c2c1C#N	0	0	0	0	0	40	31
N#C/C(=N\Nc1cccc(C(F)(F)F)c1)C(=O)c1ccsc1	0	0	0	0	0	36.7	28.9
CC(C)CNC(=O)C1(C)CCCN1C(=O)CCc1cccs1 (stereo unspecified)	0	-	-	0	-	-	-
COc1ccccc1C1C2=C(CC(C)(C)CC2=O)Nc2nnnn21 (stereo unspecified)	0	0	0	0	0	0	-
Cc1cc(C)c(S(=O)(=O)N(C)CC(=O)N2CCCCC2)c(C)c1	0	0	0	0	0	52	0
CC1=C(C(=O)Nc2ccc(CC(=O)NCc3ccc(OC(C)C)cc3)cc2)SCCO1	0	0	0	0	0	38	0
O=C(OCC(=O)C12CC3CC(CC(C3)C1)C2)c1cnccn1	0	0	0	0	0	0	-
CCOc1ccc(NS(=O)(=O)c2ccc(C(=O)NCC(c3ccc(OC)cc3)N3CCCC3)cc2)cc1 (stereo unspecified)	0	0	0	0	0	49	41
O=c1n2c(c(O)n1C1CCCCC1)C(c1ccccc1)=Nc1ccccc1C2	0	-	-	0	-	-	-
Cc1c(N/C(=N/S(=O)(=O)c2ccc(Cl)cc2)c2ccccc2)c(=O)n(-c2ccccc2)n1C	-	-	-	-	-	82	0
Cc1ccc(C(=O)OCC(=O)NCc2ccc3c(c2)OCO3)cc1S(=O)(=O)N1CCOCC1	0	0	0	0	0	0	-
O=C(COC(=O)/C=C/c1ccc(C(F)(F)F)cc1)NC1CCCC1	0	0	0	0	0	0	-
FC(F)(F)c1ccc2c(c1)N1CCCC1CN2 (stereo unspecified)	0	0	0	0	0	0	-
O=C(N/N=C/c1ccc(Sc2ccccn2)o1)c1cc2ccccc2cc1O	0	0	0	0	0	52.5	56.4
C=Cc1c(C)c2cc3[nH]c(cc4nc(cc5nc(cc1[nH]2)C(C)=C5CCC(=O)O)C(CCC(=O)O)=C4C)c(C)c3C=C	0	0	60!	0	40!	97	51

Bioassay records from PubChem.
